Assay outcomes from PubChem.
Sampled rows, rich in hits. Any-hit rate of the full collection: about 7.4%.
Rab9 promoter act = activators of Rab9 promoter | Huh7 Rab9 promoter-luciferase reporter, luminescence, 24 h | Potency, µM (highest dose often 9.22 µM), for the others: top-dose activation, negative = inhibition, most hits filed as activators | 2.8% of 320,000 active | AID 485297; also: % of control where 0% means no effect; nearly all actives have a fitted effect of over 60% in size
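Luciferase signal after 10 min detection reagent at ambient indicates Rab9 promoter upregulation; stably transfected Huh7 cells were treated 24 h with compound in DMSO at 37 °C, 5% CO2.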
ELG1 genotoxic = genotoxicity induction in ELG1-luciferase HEK293T cells; HEK293T ELG1-luciferase reporter, luminescence, 16 h; Potency, µM (titrated, usually from 46 µM), for the others: at the top dose activity change, positive = activation, usual class: activators; 1.3% of 330,000 active; AID 504466; also: % of control where 0% means no effect; nearly all actives have a fitted effect of over 60% in size
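Reporter readout depends on ELG1 protein level, which increases with genetic stress. After 16 hr compound exposure at 37 °C, luciferase activity was quantified using ONE-Glo.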
NPC1 promoter act = activates the NPC1 promoter; Huh7 NPC1 promoter luciferase reporter, 24 h; Potency, µM (top dose mostly 9.22 µM), without a hit: top-dose activation, most hits filed as activators; 2.4% of 320,000 active; also: % of control where 0% means no effect; nearly all actives have a fitted effect of over 60% in size
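Readout is luciferase luminescence, reflecting NPC1 promoter activation in stably transfected Huh7 cells after 24 h compound exposure at 37 °C in reduced-serum medium with 10% FBS.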
FLuc modulator = counter-screen for miR-21 project: firefly luciferase inhibitors or activators; Potency, µM (doses to about 57.5 µM), without a hit: top-dose activity change, negative = inhibition, hits mostly inhibitors; 6.9% of 360,000 active; P08659; purified FLuc, Km substrates, luminescence inhibition;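 also: plate controls were vehicle for no effect and reference inhibitor for full effect; nearly all actives have a fitted effect of over 55% in size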
Target sequence (P08659 whole entry, looked up): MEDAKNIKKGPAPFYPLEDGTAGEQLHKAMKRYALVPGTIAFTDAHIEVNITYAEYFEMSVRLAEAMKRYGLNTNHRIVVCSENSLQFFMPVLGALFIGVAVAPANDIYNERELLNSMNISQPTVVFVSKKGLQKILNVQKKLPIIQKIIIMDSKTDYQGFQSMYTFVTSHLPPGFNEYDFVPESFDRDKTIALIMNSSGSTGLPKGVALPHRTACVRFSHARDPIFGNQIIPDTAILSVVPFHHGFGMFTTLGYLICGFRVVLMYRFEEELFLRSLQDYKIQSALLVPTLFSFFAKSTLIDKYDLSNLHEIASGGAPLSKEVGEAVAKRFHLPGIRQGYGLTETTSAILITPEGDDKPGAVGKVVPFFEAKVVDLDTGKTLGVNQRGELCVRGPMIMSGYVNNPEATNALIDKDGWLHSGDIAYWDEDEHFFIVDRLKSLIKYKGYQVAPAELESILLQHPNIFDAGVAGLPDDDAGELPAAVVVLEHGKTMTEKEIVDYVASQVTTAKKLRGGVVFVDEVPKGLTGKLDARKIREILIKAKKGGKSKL
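Purified P. pyralis luciferase (10nM final) with 10uM D-luciferin and 10uM ATP (Km levels) in 50mM Tris acetate pH 7.5, 10mM Mg acetate, 0.01% Tween-20, 0.05% BSA; qHTS 6-point titration, ~60 µM downward; luminescence read.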
SMN2 splice up = SMN2 splice variant enhancement; 2.8% of 210,000 active; HEK293 SMN2-luciferase splicing reporter, luminescence, 30-36 h; Potency, µM (titrated, usually from 46.1 µM), inactives show top-dose activity change, positive = activation, most hits filed as activators; also: % of control where 0% means no effect; nearly all actives have a fitted effect of over 55% in size
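HEK293 cells carry an SMN2 […]–luciferase reporter in which exon 7 inclusion puts luciferase in frame. Cells were plated 10-12 h before compound addition, then incubated 30-36 h at 37C. ONE-Glo luminescence was read; sodium butyrate at 4.5 mM final served as control.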
An asterisk follows results filed as active; ? = inconclusive; · = not tested or not shown; [ ] = another dose, or the depositor's remark. Calls follow the shape of the dose curve; as a rule, active = well fitted curve in the direction sought with a large enough effect; inconclusive = small, poorly fitted or top-dose-only effect, or another doubt; inactive = no such curve, though single readings can be large; an effect the other way counts as inactive or inconclusive. Potency is read from the fitted curve at half-maximal effect.

SMILES	Rab9 promoter act	ELG1 genotoxic	NPC1 promoter act	FLuc modulator	SMN2 splice up
CCCn1cnc2cc(NC(=O)c3ccco3)ccc21	2.82µM*	2.91µM*	3.55µM*	?	·
O=C(COC(=O)/C=C/c1ccc([N+](=O)[O-])cc1)NCC1CCCCC1	·	-0.8%	·	·	·
COc1ccc(CNC(=O)Cc2csc3nc(-c4ccc(C)cc4)cn23)cc1	·	·	·	16.9µM*	·
CC(C)(C)c1ccc(/C=N/n2cnnc2)cc1	-8.3%	8.0%	0.9%	19µM*	12.4%
COC(=O)c1sccc1NC(=O)Nc1cccc(C)c1	2.5%	?	1.7%	4.78µM*	·
Cc1ccc(-n2c(C)cc(/C=N/NC(=O)c3ccncc3)c2C)c(C)c1	8.3%	-4.4%	-4.7%	12µM*	-9.6%
O=C(O)c1cccc(N/N=C/c2sc(N3CCOCC3)nc2-c2ccccc2)c1	2.82µM*	14.6µM*	3.98µM*	1.2µM*	17.4%[1.84 µM]
CCOC(=O)Cc1csc(NC(=O)CC)n1	-2.3%	-0.4%	-4.0%	1.5%	-0.4%
COc1ccc(C(CC(=O)c2ccc(O)cc2)S(=O)(=O)c2ccc(C)cc2)cc1 (stereo not drawn)	2.5%	?	?	9.53µM*	-15.3%
COc1ccc(C(=O)Nc2ccccc2C(=O)NC(Cc2ccc(O)cc2)C(=O)NNC(=O)c2ccc(C)cc2)cc1 (stereo not drawn)	-12.5%	?	-2.9%	9.53µM*	-1.1%
FC(F)(F)c1cccc(N2CCc3cn[nH]c32)c1	-1.0%	13.8%	10.0%	23.9µM*	-13.8%
CC(/C=C/c1ccc2c(c1)OCO2)=N/NC(=O)C1COc2ccccc2O1 (stereo not drawn)	-6.5%	-2.2%	-3.3%	-9.8%	-15.4%
Cc1ccc(C(=O)NCCc2c[nH]c3ccccc23)c(C)c1	3.16µM*	9.0%	1.58µM*	6.75µM*	·
CCOC(=O)N1CCN(C(=O)CNC(=O)c2nn(-c3ccc(OC)c(Cl)c3)c(=O)c3ccccc23)CC1	19.4%	0.7%	6.3%	4.78µM*	·
CCOC(=O)NC(=O)CSc1nc(C)cc(C)c1C#N	1.58µM*	5.8µM*	2.51µM*	?	111.9%
Cc1cc(NC(=O)c2ccoc2C)ccc1Br	?	?	?	7.57µM*	·
Cc1nn(C(=O)c2cccs2)c(N)c1-c1ccccc1	?	?	?	4.26µM*	?
Cc1cc2oc(C(=O)N(Cc3ccc(N(C)C)cc3)Cc3ccco3)c(C)c2cc1Cl	·	·	·	-2.2%	-0.6%
C/C(=N\NC(=O)c1ccc(CN2CCOCC2)cc1)c1ccc(NC(=O)c2ccccc2)cc1	?	?	?	?	11.2µM*
Cc1ccc(N(C)C)cc1	·	·	·	·	-8.4%
Cc1ccccc1COc1ccc(-c2nn[nH]n2)cc1	20.9%	9.1%	4.4%	26.9µM*	·
COc1cc(/C=C(\C#N)c2nc3ccccc3s2)cc([N+](=O)[O-])c1O	-6.0%	-6.4%	-3.9%	8.49µM*	5.9%
CCCCc1nnc(NC(=O)CSCc2cc(=O)n3cc(C)sc3n2)s1	-5.6%	-0.2%	-0.2%	-3.0%	·
Cc1ccc(NC(=O)CSCc2cc(=O)n3ccsc3n2)cc1	-2.6%	-1.0%	2.7%	3.2%	·
CC(=O)NC(Cc1ccccc1F)C(=O)NC1CCN(C(=O)NCc2ccccc2)CC1 (stereo not drawn)	-0.9%	5.0%	-4.9%	-0.4%	·
SMILES	Rab9 promoter act	ELG1 genotoxic	NPC1 promoter act	FLuc modulator	SMN2 splice up
C[C@@H]1CCC2C(C)(C)C3CC21CC[C@@]3(C)O (stereo partly drawn)	·	·	·	·	6.8%
Cc1cccc2sc(N3CCN(C(=O)C4COc5ccccc5O4)CC3)nc12 (stereo not drawn)	-4.8%	-2.7%	-0.2%	-1.4%	·
CCCCN(C(=O)Cc1ccc(S(=O)(=O)N2CCOCC2)s1)c1c(N)n(CC(C)C)c(=O)[nH]c1=O	4.2%	-4.2%	-0.1%	0.5%	·
Cc1ccccc1CCNC(=O)Cn1ccc2cc(S(=O)(=O)N3CCCC3)ccc21	2.4%	-3.3%	-1.6%	1.0%	·
O=C(/C=C\c1ccco1)Nc1cc([N+](=O)[O-])ccc1F	-27.3%	?	-11.0%	4.2%	-12.3%
O=C(/C=C/c1ccc(-c2ccccc2)o1)c1ccccc1	25.6%	?	?	6.75µM*	·
CCOC(=O)c1csc(NC(C)=O)n1	3.9%	7.3%	13.7%	0.0%	28.5%
CC(C)c1c(C(=O)N/N=C/c2ccc3c(c2)OCO3)nnn1-c1nonc1N	12.0%	1.8%	0.9%	9.53µM*	·
COc1ccc(C(=O)N2CCC3(CCCN(CC(C)C)C3)CC2)cc1	·	·	·	·	-2.8%
c1csc(-c2nc3ccccn3c2NC2CCCCC2)c1	-1.9%	-6.8%	-2.6%	-4.6%	-8.3%
Cc1cc(Cl)ccc1OCCCC(=O)OCC(N)=O	-12.2%	0.8%	-7.4%	26.9µM*	17.3%
COc1ccc(-c2csc3nc(-c4ccccc4C)oc(=O)c23)cc1OC	·	·	·	-2.0%	7.5%
CCOC(=O)Cc1csc(NC(=O)/C=C\c2ccccc2Cl)n1	?	7.9%	27.4%	1.51µM*	·
Cc1ccc(S(=O)(=O)N(C)CC(=O)N2CCCCCCC2)cc1	-0.3%	2.2%	-1.9%	1.0%	·
O=C(NCc1ccc(F)cc1)c1c2c(nc3ccccc13)CCN(Cc1ccccc1)C2	-4.2%	0.1%	-3.3%	12.0%	19.0%
COc1ccc(OC)c(N(CC(=O)NCCSCc2ccc(C)cc2)S(C)(=O)=O)c1	0.5%	-6.9%	-0.2%	-7.4%	·
Cc1cc(=O)n2[nH]c(-c3ccc(F)cc3)nc2n1	3.5%	?	18.9%	12µM*	11.2%
O=C(NC(=S)Nc1ccc(NC(=O)c2cccs2)cc1)c1cc2ccccc2o1	-6.3%	?	0.1%	0.2%	-6.9%
Cc1nc(-c2coc3cc(C)c(N=O)c(O)c3/c2=N\N)cs1	-3.8%	2.7%	-3.4%	?	3.2%
Cc1ccc(-c2noc(CSc3nnc(C)n3-c3ccc(C)cc3)n2)cc1	·	·	·	-10.9%	-2.3%
CCn1cc(Cl)c(C(=O)Nc2ccc3c(c2)OCCO3)n1	1.58µM*	?	3.16µM*	6.01µM*	11.2µM*
Nc1ccc2nc(-c3cccc(-c4nc5ccc(N)cc5[nH]4)c3)[nH]c2c1	-11.2%[1.84 µM]	-4.5%	-3.1%	7.57µM*	·
O=C(CSc1nnnn1C1CCCC1)c1ccc2c(c1)OCCO2	0.631µM*	15.5%	1.12µM*	0.757µM*	21.4%
COc1ccc(/C=C(\C#N)C(=O)Nc2cccnc2)cc1	0.6%	1.4%	-2.8%	?	1.9%
COC(=O)Cn1c(C)nc2c(sc3nc(C)cc(C)c32)c1=O	?	16.4µM*	?	12µM*	11.2µM*
CCc1ccc2nc(N)sc2c1	3.55µM*	?	2.24µM*	10.7µM*	20µM*
Clc1ccc(-c2ccc(CN3CCCCC3)o2)cc1	18.6%	4.6%	1.1%	?	·
CCOc1ccc(C(=O)NC(=S)Nc2ccccn2)cc1[N+](=O)[O-]	?	0.4%	-1.8%	-6.3%	-68.4%
COc1ccccc1-n1cnc2cc(NCc3ccccc3O)ccc21	13.4%	5.6%	-1.9%	?	·
